Source: PubChem BioAssay AID485313 (National Center for Advancing Translational Sciences (NCATS), 2010)
In all, about 320,000 compounds went through this assay and about 7,600 (2.4%) were called active. Where a call stands in place of a potency, no number is given. Inconclusive results (about 3%) are left out. Many of the other results were omitted from the sample, so actives are more common in it than they were. Values without a mark were called inactive. Calls come from the whole dose curve; as a rule, active = well fitted activation curve with a large enough effect; inconclusive = small, poorly fitted or top-dose-only effect; inactive = no such curve, though single readings can be large or run the other way.

Experiment: qHTS Assay for NPC1 Promoter Activators; note: nearly all actives have a fitted effect of over 60% in size;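 for activation: reporter is driven by a mutant NPC1 promoter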
Conditions: Huh7 NPC1 promoter luciferase reporter, 24 h; series mostly up to 9.22 µM
Method in brief: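 Compounds in DMSO were transferred onto Huh7 NPC1-luciferase reporter cells pre-incubated 2 h; after 24 h at 37 °C, Amplite reagent was dispensed and luminescence recorded 10 min later.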
Potency is the fitted concentration of half-maximal effect.

| Compound | Potency | activation |
| --- | --- | --- |
| Cc1cc(C(=O)Nc2ccc(C)c(S(=O)(=O)N3CCOCC3)c2)c2ccccc2n1 | inactive |  |
| COc1cc(/C=N/N2CCN(c3ccccc3)CC2)ccc1OC(C)=O | inactive |  |
| O=C(Nc1ccccc1)c1ccc(NC(=O)c2cccs2)cc1 | inactive |  |
| COc1ccccc1OCCNC(=O)CCNC(=O)c1ccccc1Cl | inactive |  |
| COc1cccc(NC(=O)CN(C)C(=O)c2cc(C3CC3)nn2-c2ccccc2)c1 | inactive |  |
| O=c1c2ccccc2c(-c2ccc(F)cc2)nn1-c1ccc(C(F)(F)F)cc1 | inactive |  |
| CCc1ccc2oc(-c3ccc(N)cc3)nc2c1 | 708 nM (active) |  |
| Cc1cc(C(=O)OCC(=O)Nc2nnc(C(C)C)s2)c2ccccc2n1 | inactive |  |
| N/C(=N\OC(=O)c1ccc([N+](=O)[O-])cc1)c1ccccn1 | 355 nM (active) |  |
| CCCN(CC(=O)NC(=O)NC1CCCCC1)CC(=O)Nc1cc(Cl)ccc1Cl | inactive |  |
| Cc1ccccc1-c1n[nH]c(=S)n1C | inactive |  |
| CC(C)C(NC(=O)c1c(F)cccc1F)C(=O)NCc1ccncc1 (stereo not given) | inactive |  |
| O=c1c2ccccc2ncn1/N=C/c1ccccc1 | 1000 nM (active) |  |
| N#Cc1c(NC(=O)CCCl)sc2c1CCCCC2 | inactive |  |
| CN(C(=O)COc1ncnc2c1cnn2-c1ccccc1)C1CCCCC1 | inactive |  |
| COc1ccc2c3c(c(=O)oc2c1)C1O[C@](CCCCN2C(=O)c4ccccc4C2=O)(Cc2c1ccc1ccccc21)O3 |  | -3.07% [at 1.84 µM] |
| COc1ccccc1C(=O)NCC(=O)NCCSc1ccc(Br)cc1 | inactive |  |
| CC(=O)Cn1cnc2c(cnn2-c2ccccc2)c1=O | inactive |  |
| CCOc1ncccc1C(=O)OCC(=O)Nc1cccc(S(=O)(=O)N2CCCCCC2)c1 | inactive |  |
| CCc1cccc(C)c1N1C(=O)CN(Cc2ccccc2)C1=S | inactive |  |
| CCN1C(=O)C(=O)N(CC(=O)Nc2cc(C)ccc2C)C1=O | inactive |  |
| CCOc1ccc(/C=N/Nc2nncc(-c3ccccc3)n2)cc1OC | inactive |  |
| O=C(Nc1cccc2ccccc12)c1onc2c1CCCC2 | inactive |  |
| Cc1ccc2c(c1)C1CN(C)CCC1N2S(=O)(=O)c1cccc(F)c1 (stereo not given) | inactive |  |

| Compound | Potency | activation |
| --- | --- | --- |
| Cc1ccc(-n2c(C)cc(C(=O)CSc3nnc4ccccn34)c2C)cc1 | 891 nM (active) |  |
| CCc1ccc(NC(=O)Cn2nnc(C(=O)NCc3ccc4c(c3)OCO4)c2N)cc1 | inactive |  |
| O=c1c2ccccc2nc2n1C(CSc1ccc(Cl)cc1)CN2 (stereo not given) | inactive |  |
| CSc1ccc(C#N)cc1NC(=O)c1cccc(Cl)c1 | inactive |  |
| CCN(CC)C(=O)c1nc[nH]c1C(=O)N(C)Cc1ccccc1 | inactive |  |
| CN(Cc1ccccc1)C(=O)CSc1nc2ccccc2[nH]1 | inactive |  |
| Cc1ccc(CNC(=O)CC(NC(=O)c2ccccc2)c2ccccc2)cc1 (stereo not given) | inactive |  |
| Cc1ccc(NS(=O)(=O)c2ccc(F)cc2)nc1 | inactive |  |
| Cc1cc(N/C=C\C(=O)c2ccc(Cl)c(Cl)c2)no1 | 2510 nM (active) |  |
| COc1ccc(S(=O)(=O)N(C)C)cc1NC(=O)CSc1ncccn1 | inactive |  |
| Clc1ccc(-c2cc(-c3ccccn3)on2)c(Cl)c1 | 100 nM (active) |  |
| CCOc1ccc(NC(=O)CN(C)C(=O)CSc2ccccc2)cc1OCC | inactive |  |
| CSc1nc2ccc(NC(=O)c3c(F)cccc3F)cc2s1 | 2510 nM (active) |  |
| Cc1cc(O)cc(O)c1C(=O)Cc1cnn(-c2ccccc2)c1 | inactive |  |
| CN1C(=O)c2ccc(NC(=O)C3CCCCC3)cc2C1=O | inactive |  |
| COc1ccccc1-n1ccnc1SCC(=O)NC(C)(C)C | inactive |  |
| Cc1ccc(C(=O)CN2C(=O)NC3(CCOc4ccccc43)C2=O)s1 (stereo not given) | inactive |  |
| CC(C)(C)NC(=O)Cn1nnc(-c2ccccc2Cl)n1 | 3980 nM (active) |  |
| OC(c1nc2ccccc2[nH]1)C(O)C(O)C(O)c1nc2ccccc2[nH]1 (stereo not given) | inactive |  |
| CCOc1cc(/C=C/C(=O)OCC(=O)NCCN2C(=O)CSC2=O)ccc1OCC(C)C | inactive |  |
| COc1ccccc1-c1cc(C(=O)NCCCn2ccnc2)no1 | inactive |  |
| CC(=O)c1sc(NC(=O)c2ccc(C)cc2)nc1C | 1580 nM (active) |  |
| NC(=O)Cc1ccc2c(c1)[nH]c1ccccc12 | inactive |  |
| COC(=O)/C(=C1\Oc2ccc(C(C)(C)C)cc2S1)C(F)(F)F | 3550 nM (active) |  |

| Compound | Potency | activation |
| --- | --- | --- |
| Cc1cc(NC(=O)COc2ccc([N+](=O)[O-])cc2)no1 | inactive |  |
| Nc1ccc(-c2nnc(-c3ccc(-c4ccccc4)cc3)o2)cc1 | 4470 nM (active) |  |
| O=C(CSc1n[nH]c(-c2cccs2)n1)N1CCCCC1 | inactive |  |
| O=C(CC1C(=O)NCCN1CC(c1ccccc1)c1ccccc1)NCC1CCOCC1 (stereo not given) | inactive |  |
| CC1Cc2ccccc2N1S(=O)(=O)c1cccc(C(=O)NCC(c2ccco2)N2CCCC2)c1 (stereo not given) | inactive |  |
| Cc1nc(N2CCCCC2)sc1C=O | inactive |  |
| CSc1ccc(Cl)c(C(=O)OCC(=O)N2CCNC2=O)c1 | inactive |  |
| Nc1ccn(CC(=O)N2CCN(c3ccccn3)CC2)c(=O)n1 | inactive |  |
| O=C(Nc1cc(C(F)(F)F)ccc1Cl)C(=O)N1CCCCC1 | inactive |  |
| CNS(=O)(=O)c1cccc(C(=O)OCC(=O)N2c3ccccc3NC(=O)C2(C)C)c1 | inactive |  |
| CCOc1ccc2nc(N(CCN(C)C)C(=O)c3ccc4ccccc4c3)sc2c1 | inactive |  |
| Cc1ccc(-n2c(C)cc(/C=C(\C#N)C(=O)NCC3CCCO3)c2C)cc1 (stereo not given) | 3160 nM (active) |  |
| O=C(Nc1ccc2oc(-c3ccccc3F)nc2c1)c1ccco1 | 1580 nM (active) |  |
| Cn1nc(-c2ccccc2)c(-c2nc(-c3ccc(Cl)cc3)no2)c1Cl | inactive |  |
| CC(C)CN(C(=O)CSc1nncn1C)C1CCS(=O)(=O)C1 (stereo not given) | inactive |  |
| Cc1ccc(Cc2nc(-c3cccc(C)c3)no2)cc1 | 2820 nM (active) |  |
| CCCCSc1nnc(-c2ccc(NC(=O)CC)cc2)n1C | inactive |  |
| C/C(=N\O)C1(C)N(O)C(C)(C)C(c2ccc(Br)cc2)=[N+]1[O-] (stereo not given) | inactive |  |
| CC(=O)c1c(C)[nH]c(C(=O)OCC(=O)Nc2c(C)n(C)n(-c3ccccc3)c2=O)c1C | inactive |  |
| O=C(O)Cc1sc(-c2ccccc2)nc1-c1cccs1 | inactive |  |
| CCC(=O)N(CCc1ccccc1)Cc1cc2cc(C)ccc2[nH]c1=O | inactive |  |
| CN1CCN(S(=O)(=O)c2ccc(N3CCN(c4ccccc4O)CC3)c([N+](=O)[O-])c2)CC1 | inactive |  |
| COc1cc(CN2CCC(C(N)=O)CC2)ccc1OCc1ccccc1 | 3980 nM (active) |  |
| O=C(COc1ccccc1Cl)N1N=C(c2cccs2)CC1c1ccco1 (stereo not given) | inactive |  |

| Compound | Potency | activation |
| --- | --- | --- |
| Cc1cc(C)cc(OCC(=O)OCC(=O)NC2CCCC2)c1 | inactive |  |
| COc1cccc(NC(=O)CN(C)C(=O)CSC(=S)N2CCCC2)c1 | inactive |  |
| COc1ccc(/C=N/Nc2cc(N3CCOCC3)nc(C)n2)c(OC)c1 | inactive |  |
| O=C(C1Cc2ccccc2CN1C(=O)c1ccco1)N1CCN(c2ccccc2)CC1 (stereo not given) | inactive |  |
| N#Cc1cccc(NC(=O)C2CCCN(C(=O)c3ccc(Cl)cc3)C2)c1 (stereo not given) | inactive |  |
| c1ccc2sc(NN=C3CCCC3)nc2c1 | 1410 nM (active) |  |
| COc1cccc(/C=C2\C=C(c3ccc(C)cc3)OC2=O)c1OC(C)=O | inactive |  |
| O=C(NCC1CCCO1)c1ccc(S(=O)(=O)Nc2ccc(F)cc2)cc1 (stereo not given) | inactive |  |
| O=C(COC(=O)c1ccc2ncsc2c1)Nc1ccc(Cl)cc1 |  | 1.42% [at 1.84 µM] |
| CCN(C(=O)COC(=O)CCOc1cccc(C)c1)c1c(N)n(Cc2ccccc2)c(=O)[nH]c1=O | inactive |  |
| Cc1nnc2n1N=C(c1ccccc1)CS2 | inactive |  |
| CC(=O)c1cccc(NC(=O)C2COc3ccccc3O2)c1 (stereo not given) | inactive |  |
| Cc1cccc(NC(=O)CN2CCN(C(=O)C3CCN(C(=O)/C=C/c4ccccc4)CC3)CC2)c1C | inactive |  |
| Cc1ccc(Nc2nc(-c3ccc(O)cc3O)cs2)nc1 | 2000 nM (active) |  |
| Cn1c(-c2ccc(C(F)(F)F)cc2)cc2onc(-c3ccccc3)c2c1=O | 398 nM (active) |  |
| COc1ccc(C(=O)NCCSc2ccccc2C)cc1 | 1260 nM (active) |  |
| COc1ccc(C(=O)NCc2ccc(Cl)cc2)cc1S(=O)(=O)N1CCCC1 | inactive |  |
| CCOC(=O)CSc1nnc(CNc2nc(-c3ccccc3)cs2)n1C | inactive |  |
| CC(=O)Nc1ccc(C(=O)Nc2nc(-c3cc(C)n(Cc4ccccc4)c3C)cs2)cc1 | inactive |  |
| Cc1ccnc(NC(=O)CCCOc2ccccc2)c1 | inactive |  |
| Cc1nc2ccc(NC(=O)C(F)(F)F)cc2o1 | inactive |  |
| CCOc1ccccc1NC(=O)Cc1cccs1 | inactive |  |
| CCC(=O)N1CCCc2ccccc21 | inactive |  |
